Shiga inhibitor – blocks Shiga toxin action in Vero cells; Vero cells, Shiga toxin protein synthesis inhibition reporter; inhibition, % at 38.7 µM; 290,000 compounds, 9.2% hits; in the data active = inhibition mostly above about 28%, no sharp cut-off; inactive = mostly below about 43%; note: 0% is about no effect
FMDV antiviral – blocks foot and mouth disease virus; FMDV antiviral cell-based qHTS; AID 1159524; 410,000 compounds, 1.2% hits; Potency, µM (doses to about 57.9 µM), inactives show at the highest dose activity change, negative = inhibition, hits mostly inhibitors; calls by dose curve; tested in HEK293T cells; note: read-out not given here; potency is the fitted concentration of half-maximal effect; % is set by controls: 0 for no effect and ±100 for the full control effect; nearly all actives have a fitted effect of over 45% in size
CHX counter – counter-screen hit for Shiga toxin inhibitors, cycloheximide; cell reporter, cycloheximide protein synthesis inhibition counterscreen; 300,000 compounds, 12% hits; max response, %; AID 2314; in the data active = max response mostly above about 13%, no sharp cut-off; inactive = mostly below about 14%; note: read at 38.3 µM for the half of the compounds with a filed dose; 0% is about no effect
Lassa entry inh – inhibitors of Lassa virus binding or cell entry; Lassa virus pseudotype entry inhibition, cell reporter; Potency, µM (series often up to 37.9 µM), for the others: top-dose activity change, negative = inhibition, actives largely listed as inhibitors; 300,000 compounds, 1.2% hits; calls by dose curve; tested in HEK293 cells; note: potency is the fitted concentration of half-maximal effect; % is set by controls: 0 for no effect and ±100 for the full control effect; nearly all actives have a fitted effect of over 50% in size
Marburg entry inh – blocks Marburg virus binding to or entry into cells; Marburg virus pseudotyped entry inhibition, cell reporter; Potency, µM (highest dose often 37.8 µM), without a hit: at the highest dose activity change, negative = inhibition, most hits filed as inhibitors; 300,000 compounds, 1.8% hits; AID 540276; calls by dose curve; tested in HEK293 cells; note: potency is the fitted concentration of half-maximal effect; % is set by controls: 0 for no effect and ±100 for the full control effect
HCV inhibitor – blocks hepatitis C virus | 340,000 compounds, 3.4% hits | Potency, µM (top dose mostly 41.8 µM), for the others: at the highest dose activity change, negative = inhibition, hits mostly inhibitors | AID 651820 | Huh7.5.1 HCVcc-Cre infection, luciferase reporter, 44 h; active = well fitted inhibition curve with a large enough effect; inconclusive = small, poorly fitted or top-dose-only effect, or another doubt; inactive = no such curve, though single readings can be large or run the other way; note: potency is the fitted concentration of half-maximal effect; % is set by controls: 0 for no effect and ±100 for the full control effect
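1,000 cells/well; 4 h culture; + compound; + HCVcc-Cre (~0.5 moi); 44 h; luciferase substrate, RT 15 min; read 15 sec.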
* marks the source's active call; other numbers are inactive results; ? = inconclusive; nt = no result shown; [ ] = remark or other dose. Hits are enriched below; roughly 13% of the tested compounds scored in any of these assays.

SMILES	Shiga inhibitor	FMDV antiviral	CHX counter	Lassa entry inh	Marburg entry inh	HCV inhibitor
Cc1cc(C(=O)COC(=O)c2ccc[nH]c2=O)c(C)n1-c1ccc(F)cc1	75.9*	-26.2%	39.4*	-13.4%	?	-6.5%
COc1ccc(OC(=O)c2cnc3n(c2=O)CCS3)cc1	26.0	32.8%	15.5*	0.6%	8.1%	8.1%
CC(C)CC(NC(=O)c1ccco1)C(=O)Nc1ccc2c(c1)OCCO2 (centres undefined)	84.5*	29.3%	72.5*	nt	-3.2%	2.8%
O=C(CN(Cc1ccc(Br)cc1)S(=O)(=O)c1ccccc1)NCc1ccccn1	-29.4	-11.7%	-0.2	-0.4%	23.0%	6.8%
CCn1c(SCC(=O)NCc2ccc3c(c2)OCO3)nnc1-c1ccco1	-10.6	5.9%	-4.5	21.2%[46.1 µM]	-13.4%[46.1 µM]	11.2%
COc1ccc(C2=NS(=O)(=O)N(C)C(C(=O)Nc3ccc4c(c3)OCO4)=C2)cc1	8.0	?	-2.2	nt	nt	-5.4%
CCOc1ccccc1N(C)C(=O)Cn1ncc2c([nH]c3ccccc32)c1=O	-3.5	-16.9%	-2.1	-19.6%[46.1 µM]	6.31µM*	?
CN(C)c1ccc(P(=O)(OCc2ccccc2)C(O)c2ccccc2F)cc1 (centres undefined)	-3.1	11.6%	-1.6	-18.3%[46.1 µM]	-4.8%[46.1 µM]	7.7%
CC(=O)NC(NC(=S)Nc1ccc(N=Nc2ccccc2C)cc1C)C(Cl)(Cl)Cl (centres undefined)	113.7*	19.9%	29.4*	-19.0%	?	?
O=C(CNc1cccc2ccccc12)N/N=C/c1cccc(Oc2ccccc2)c1	-3.0	-2.5%	-1.8	-15.4%	-32.1%	-4.8%
N#CCCS(=O)(=O)c1ccc(N)cc1	-6.6	32.6%	-0.8	2.8%	10.5%	12.1%
CCOc1ccc(OCc2ccc(C(=O)N(CC)CC)cc2)cc1	121.9*	-11.8%	32.5*	nt	nt	?
CC[C@H](C)[C@H](NC(=O)CNC(=O)[C@H](CC(C)C)NC(=O)[C@H](CC(C)C)NC(=O)[C@H](CCC(N)=O)NC(=O)[C@H](CCC(N)=O)NC(=O)[C@H](CC(=O)O)NC(=O)[C@H](CCCCN)NC(=O)[C@H](CC(C)C)NC(=O)[C@H](Cc1ccc(O)cc1)NC(=O)[C@H](CCCNC(=N)N)NC(=O)[C@H](CCC(=O)O)NC(=O)[C@@H](NC(=O)[C@H](C)NC(=O)[C@H](CC(C)C)NC(=O)[C@@H](NC(=O)[C@@H](N)CCCNC(=N)N)[C@@H](C)CC)C(C)C)C(=O)N[C@@H](Cc1c[nH]c2ccccc12)C(=O)NCC(=O)N[C@@H](CS)C(=O)N[C@@H](CO)C(=O)O	-4.0	nt	0.8	nt	nt	nt
NS(=O)(=O)c1ccc(NC(=O)Nc2cccc(Cl)c2)cc1	25.2	4.6%	19.3*	?	-0.1%	-10.7%
Cn1c(=O)oc2cc(S(=O)(=O)Nc3ccc4c(c3)OCCO4)ccc21	42.4	-19.9%	15.6	0.9%	5.1%	-5.3%
O=[N+]([O-])c1cc([N+](=O)[O-])c2cc(-c3cccnc3)[nH]c2c1	nt	4.3%	nt	-1.3%[46.1 µM]	-9.0%[46.1 µM]	-26.5%
Nc1cc2c(cc1O)CCCC2	136.3	3.6%	51.4*	-1.5%	-3.5%[46.1 µM]	8.8%
Cc1cc(NC(=O)c2ccc(F)cc2)n(CCOC(=O)c2ccc(F)cc2)n1	-1.4	?	10.6	-12.9%	?	?
Cc1cccc(NC(=O)c2cnc3n(c2=O)CCS3)c1	17.2*	41.0%	20.7*	?	-8.1%	5.0%
O=[N+]([O-])c1ccc(S(=O)(=O)N2CCN(Cc3c[nH]c4ccccc34)CC2)cc1	-6.2	-12.5%	-0.9	8.1%	-18.6%	22.4µM*
O=C(Nc1ccc(Cl)c(S(=O)(=O)N2CCOCC2)c1)c1ccc(Cl)nc1	nt	17.8µM*	nt	?	?	11.2µM*
Cc1cc(OC(C)C(=O)Nc2cccnc2)ccc1Cl (centres undefined)	-19.6	-10.1%	-2.3	-0.6%[46.1 µM]	?	-2.4%
O=C(CCCSc1ccccc1)Nc1cccc(CO)c1	28.7	11.6%	9.6	-2.2%[46.1 µM]	?	24.0%
COc1ccc(C(CNC(=O)C(CCSC)NC(=O)c2ccccc2Cl)N2CCCCC2)cc1 (centres undefined)	nt	-1.6%	nt	2.1%	?	1.9%
Cc1ccc(NC(=O)N2CCc3ccccc32)cc1C	97.6*	-33.9%	31.1*	?	?	-6.6%
SMILES	Shiga inhibitor	FMDV antiviral	CHX counter	Lassa entry inh	Marburg entry inh	HCV inhibitor
Cc1ccc(-c2nc3ccc(NS(=O)(=O)c4ccccc4)cc3[nH]2)o1	129.8*	nt	66.0*	-28.8%	-0.9%	-23.9%
COc1ccc(NC(=O)C2CCCO2)c(OC)c1 (centres undefined)	18.7	5.5%	0.9	5.7%[46.1 µM]	1.7%[46.1 µM]	12.2%
COc1cccc(N2CC(O)=C(c3nc4ccccc4c(=O)[nH]3)C2=N)c1	1.7	nt	-2.6	?	?	?
COc1cccc(/C=N/NC(=O)c2ccc(=O)[nH]n2)c1O	60.0*	61.2%	29.9*	nt	nt	7.8%
COc1ccccc1C(=O)n1nc(-c2ccco2)nc1SC	-10.4	-10.7%	5.5	-18.6%[46.1 µM]	?	7.8%
Cc1cc2sc3ccc(C#CC4(O)CCCCC4)cc3c(=O)c2cc1C	nt	0.0891µM*	nt	nt	nt	-0.9%
O=C(NCCc1cccc(Cl)c1)C1CCC(=O)N(Cc2ccc(Cl)cc2)C1 (centres undefined)	1.0	11.3%	-3.2	-19.4%	?	nt
COc1cccc(/C=N/NC(=O)C(=O)Nc2ccccc2OC(F)(F)C(F)F)c1O	21.9	-27.5%	-4.9	?	8.91µM*	?
O=C(NC(=S)NNC(=O)c1cccs1)c1ccccc1	33.0	8.5%	11.5*	nt	nt	-9.5%
Cc1cc(OC(=O)c2cc(Br)ccc2Cl)c([N+](=O)[O-])c(=O)[nH]1	1.5	-9.1%	-3.8	nt	nt	11.5%
c1cnc(SCCOc2ccc3c(c2)CCC3)nc1	75.3*	49.7%	35.9*	?	?	9.3%
O=S(=O)(c1ccc(Cl)cc1)N1CCN(Cc2ccc(O)c3ncccc23)CC1	10.0	-16.1%	16.4	?	12.6µM*	?
c1ccc2c(c1)[nH]c1c(NCC3CCCO3)ncnc12 (centres undefined)	-5.4	?	-4.0	0.1%	?	?
COc1ccc(OC)c(NC(=O)N2CCCC(CNS(=O)(=O)c3cccs3)C2)c1 (centres undefined)	18.4	9.8%	11.2	-13.9%	8.2%[46.1 µM]	-4.8%
CCN(CC)CCNc1ccnc2cc(Cl)ccc12	-5.8	-21.0%	3.3	-17.5%	2.91µM*	5.62µM*
COc1ccccc1CN1CCC(n2nccc2NC(=O)CCCc2ccccc2)CC1	-5.9	-9.3%	-2.9	nt	nt	-15.5%
CC(C)(C)OC(=O)N1CCC(c2nnc(SCc3ccccc3)o2)CC1	nt	-16.0%	nt	?	13.8%[46.1 µM]	nt
Cc1ccc(-c2cc(C(=O)N3CCN(c4ccc(F)cc4)CC3)c3ccccc3n2)o1	44.7	-0.7%	28.8*	?	?	?
